The source made the active and inactive calls. Rule for the calls: active = hit-call score of the fitted dose curve at least 0.9, where 1 is the maximum; inactive = score below 0.9.
Key:
Conditions in all cases: mRNA level, 48 h; actives raise or lower the signal
[1] = read-out: HGF (gene 3082); assay: LTEA_HepaRG_HGF: Life Technologies and Expression Analysis (LTEA) Assay for Hepatocyte Growth Facto (HGF) using HepaRG (AID 2283505)
In short: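 Using HepaRG monolayers kept in 0.5% DMSO, chemicals were tested in duplicate over eight half-log concentrations from 100 uM for 48 h. Endpoint: HGF mRNA change relative to DMSO, normalized to ACTB/GAPDH/POLR2A.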

[2] = read-out: Insulin Like Growth Factor 1 (IGF1), IGF1 (gene 3479); assay: LTEA_HepaRG_IGF1: Life Technologies and Expression Analysis (LTEA) Assay for Insulin Like Growth Factor 1 (IGF1) using HepaRG (AID 2283506)
In short: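 Expression measured by TaqMan qRT-PCR on a Fluidigm array, with three housekeeping genes for normalisation, after 48 h treatment of HepaRG cells. Top concentration 100 uM with half-log steps, 0.5% DMSO vehicle, bidirectional fit.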

[3] = read-out: Intercellular Adhesion Molecule 1 (ICAM1), ICAM1 (gene 3383); assay: LTEA_HepaRG_ICAM1: Life Technologies and Expression Analysis (LTEA) Assay for Intercellular Adhesion Molecule 1 (ICAM1) using HepaRG (AID 2283507)
In short: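 Using the human liver line HepaRG, compounds are tested in duplicate over 48 h at concentrations up to 100 uM. Expression is determined by TaqMan qRT-PCR, normalized to endogenous controls, and analysed relative to 0.5% DMSO vehicle.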

[4] = read-out: Insulin-like growth factor-binding protein 1 (IGFBP1), IGFBP1 (gene 3484); assay: LTEA_HepaRG_IGFBP1: Life Technologies and Expression Analysis (LTEA) Assay for Insulin-like growth factor-binding protein 1 (IGFBP1) using HepaRG (AID 2283508)
In short: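 HepaRG, 48 h, 8 conc. (max 100 uM, half-log), duplicates, 0.5% DMSO. Readout: TaqMan qRT-PCR, ACTB/GAPDH/POLR2A normalisation. Fit: bidirectional vs DMSO.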

[5] = read-out: Interleukin 6 Receptor (IL6R), IL6R (gene 3570); assay: LTEA_HepaRG_IL6R: Life Technologies and Expression Analysis (LTEA) Assay for Interleukin 6 Receptor (IL6R) using HepaRG (AID 2283510)
In short: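 IL6R transcript level by qRT-PCR after 48 h chemical exposure (8-point, half-log, max 100 uM, 0.5% DMSO vehicle) of HepaRG cells in serum-free induction medium. Normalized to three housekeeping genes; curves fitted in both directions relative to DMSO.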

[6] = read-out: Potassium channel subfamily K member 1 (KCNK1), KCNK1 (gene 3775); assay: LTEA_HepaRG_KCNK1: Life Technologies and Expression Analysis (LTEA) Assay for Potassium channel subfamily K member 1 (KCNK1) using HepaRG (AID 2283511)
In short: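 KCNK1 transcript measured by TaqMan qRT-PCR against three housekeeping genes, after HepaRG cells were treated 48 h with eight half-log concentrations (top 100 uM, 0.5% DMSO). Curves fitted bidirectionally relative to vehicle.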

[7] = read-out: Keratin 19 (KRT19), KRT19 (gene 3880); assay: LTEA_HepaRG_KRT19: Life Technologies and Expression Analysis (LTEA) Assay for Keratin 19 (KRT19) using HepaRG (AID 2283512)
In short: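 Readout is qRT-PCR of KRT19 mRNA, normalized to ACTB, GAPDH and POLR2A, from HepaRG cells treated 48 h with eight-point half-log dilutions topping at 100 uM. Activity in either direction is scored relative to 0.5% DMSO vehicle.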

[8] = read-out: JUN Transcription Factor, JUN (gene 3725); assay: LTEA_HepaRG_JUN: Life Technologies and Expression Analysis (LTEA) Assay for JUN Transcription Factor using HepaRG (AID 2283513)
In short: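 mRNA measured by TaqMan qRT-PCR after 48 h chemical exposure of HepaRG cultures; normalization to three housekeeping genes. Duplicate eight-point half-log curves from 100 uM in 0.5% DMSO; gain or loss fitted against DMSO baseline.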

[9] = read-out: Lipase C (LIPC), LIPC (gene 3990); assay: LTEA_HepaRG_LIPC: Life Technologies and Expression Analysis (LTEA) Assay for Lipase C (LIPC) using HepaRG (AID 2283514)
In short: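 LIPC expression was quantified by qRT-PCR against three housekeeping genes (ACTB, GAPDH, POLR2A). Differentiated human HepaRG cells received eight half-log doses (top 100 uM, 0.5% DMSO) in duplicate for 48 h; fitting bidirectional relative to DMSO.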

[10] = read-out: Lipoprotein lipase (LPL), LPL (gene 4023); assay: LTEA_HepaRG_LPL: Life Technologies and Expression Analysis (LTEA) Assay for Lipoprotein lipase (LPL) using HepaRG (AID 2283515)
In short: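 LPL transcript levels quantified by TaqMan qRT-PCR against three housekeeping genes after 48 h chemical treatment of HepaRG cells. Eight-point half-log series from 100 uM in 0.5% DMSO, tested in duplicate; bidirectional fitting versus vehicle.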

[11] = read-out: MicroRNA 122 (MIR122), gene 406906; assay: LTEA_HepaRG_MIR122: Life Technologies and Expression Analysis (LTEA) Assay for MicroRNA 122 (MIR122) using HepaRG (AID 2283516); note: the transcript read is the microRNA miR-122
In short: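 Expression measured by microfluidic qRT-PCR with three housekeeping genes for normalisation, after 48 h treatment of HepaRG cultures. Eight concentrations (top 100 uM, half-log steps, 0.5% DMSO vehicle) in duplicate; gain or loss fitted relative to vehicle.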

[12] = read-out: matrix metalloproteinase-10 (MMP10), MMP10 (gene 4319); assay: LTEA_HepaRG_MMP10: Life Technologies and Expression Analysis (LTEA) Assay for matrix metalloproteinase-10 (MMP10) using HepaRG (AID 2283517)
In short: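 Expression measured by TaqMan qRT-PCR with ACTB/GAPDH/POLR2A normalisation after 48 h chemical exposure of HepaRG cells. Eight half-log concentrations, top 100 uM, 0.5% DMSO vehicle, duplicates; gain or loss fitted against vehicle.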

[13] = read-out: MYC, MYC (gene 4609); assay: LTEA_HepaRG_MYC: Life Technologies and Expression Analysis (LTEA) Assay for MYC using HepaRG (AID 2283518)
In short: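 Expression changes were scored by TaqMan qRT-PCR with ACTB, GAPDH and POLR2A normalization. Cultures in serum-free induction medium received duplicate 8-point concentration series, highest 100 uM, for 48 h; DMSO (0.5%) served as baseline.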

[14] = read-out: matrix metalloproteinase-3 (MMP3), MMP3 (gene 4314); assay: LTEA_HepaRG_MMP3: Life Technologies and Expression Analysis (LTEA) Assay for matrix metalloproteinase-3 (MMP3) using HepaRG (AID 2283519)
In short: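 Fluidigm-based TaqMan qRT-PCR, normalized to ACTB, GAPDH and POLR2A and fitted bidirectionally versus 0.5% DMSO, measured transcript levels. Treatment: duplicate 48 h exposures of HepaRG cells, ~100,000/well, to eight half-log concentrations topping at 100 uM.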

[15] = read-out: Paternally Expressed 10 (PEG10), PEG10 (gene 23089); assay: LTEA_HepaRG_PEG10: Life Technologies and Expression Analysis (LTEA) Assay for Paternally Expressed 10 (PEG10) using HepaRG (AID 2283520)
In short: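 PEG10 transcript measured by Fluidigm qRT-PCR, normalized to three housekeeping genes, in HepaRG cells treated 48 h (highest 100 uM, half-log steps, 0.5% DMSO vehicle). Cells plated 48 h before switching to serum-free induction medium.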

[16] = read-out: Nuclear factor NF-kappa-B p105 subunit (Homo sapiens) (UniProt P19838); assay: LTEA_HepaRG_NFKB1: Life Technologies and Expression Analysis (LTEA) Assay for Nuclear Factor Kappa B Subunit 1 (NFKB1) using HepaRG (AID 2283521);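 note: TaqMan qRT-PCR transcript normalised to ACTB GAPDH and POLR2A housekeeping genes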
In short: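 Differentiated human HepaRG cells in serum-free induction medium with 0.5% DMSO were exposed for 48 h to eight half-log concentrations, top 100 uM, in duplicate. NFKB1 mRNA measured by Fluidigm TaqMan qRT-PCR, normalised to ACTB, GAPDH and POLR2A; bidirectional fit versus DMSO.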

[17] = read-out: Protein phosphatase 2A (PPP2R4), PTPA (gene 5524); assay: LTEA_HepaRG_PPP2R4: Life Technologies and Expression Analysis (LTEA) Assay for Protein phosphatase 2A (PPP2R4) using HepaRG (AID 2283522)
In short: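 Expression was quantified by Fluidigm qRT-PCR normalised to three housekeeping genes after 48 h treatment. Human HepaRG cells received an 8-point series from 100 µM downward by half-logs, in duplicate with 0.5% DMSO vehicle and 1 mM phenobarbital as induction control.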

[18] = read-out: Phosphatase and tensin (PTEN), PTEN (gene 5728); assay: LTEA_HepaRG_PTEN: Life Technologies and Expression Analysis (LTEA) Assay for Phosphatase and tensin (PTEN) using HepaRG (AID 2283523)
In short: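 Read-out: TaqMan qRT-PCR of PTEN transcript, normalized to three housekeeping genes, fitted in both directions against 0.5% DMSO. Differentiated human HepaRG cultures received chemicals for 48 h, eight-point half-log series topping at 100 uM.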

[19] = read-out: solute carrier (SLC22A1), SLC22A1 (gene 6580); assay: LTEA_HepaRG_SLC22A1: Life Technologies and Expression Analysis (LTEA) Assay for solute carrier (SLC22A1) using HepaRG (AID 2283524)
In short: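 Transcript level of SLC22A1 quantified by qRT-PCR (normalized to three housekeeping genes) after 48 h chemical exposure of HepaRG cells, eight concentrations up to 100 µM, half-log steps, 0.5% DMSO vehicle. Gain or loss relative to DMSO fitted bidirectionally.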

[20] = read-out: NAD(P)H dehydrogenase [quinone] 1 (NQO1), NQO1 (gene 1728); assay: LTEA_HepaRG_NQO1: Life Technologies and Expression Analysis (LTEA) Assay for NAD(P)H dehydrogenase [quinone] 1 (NQO1) using HepaRG (AID 2283526)
In short: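 NQO1 transcript induction or loss measured by TaqMan qRT-PCR, referenced to three housekeeping genes and fitted bidirectionally against 0.5% DMSO. HepaRG cultures exposed 48 h, duplicate, eight-point half-log series, top 100 uM.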

Measured: outcome

Nuclear factor NF-kappa-B p105 subunit (Homo sapiens), sequence (P19838 whole entry, looked up): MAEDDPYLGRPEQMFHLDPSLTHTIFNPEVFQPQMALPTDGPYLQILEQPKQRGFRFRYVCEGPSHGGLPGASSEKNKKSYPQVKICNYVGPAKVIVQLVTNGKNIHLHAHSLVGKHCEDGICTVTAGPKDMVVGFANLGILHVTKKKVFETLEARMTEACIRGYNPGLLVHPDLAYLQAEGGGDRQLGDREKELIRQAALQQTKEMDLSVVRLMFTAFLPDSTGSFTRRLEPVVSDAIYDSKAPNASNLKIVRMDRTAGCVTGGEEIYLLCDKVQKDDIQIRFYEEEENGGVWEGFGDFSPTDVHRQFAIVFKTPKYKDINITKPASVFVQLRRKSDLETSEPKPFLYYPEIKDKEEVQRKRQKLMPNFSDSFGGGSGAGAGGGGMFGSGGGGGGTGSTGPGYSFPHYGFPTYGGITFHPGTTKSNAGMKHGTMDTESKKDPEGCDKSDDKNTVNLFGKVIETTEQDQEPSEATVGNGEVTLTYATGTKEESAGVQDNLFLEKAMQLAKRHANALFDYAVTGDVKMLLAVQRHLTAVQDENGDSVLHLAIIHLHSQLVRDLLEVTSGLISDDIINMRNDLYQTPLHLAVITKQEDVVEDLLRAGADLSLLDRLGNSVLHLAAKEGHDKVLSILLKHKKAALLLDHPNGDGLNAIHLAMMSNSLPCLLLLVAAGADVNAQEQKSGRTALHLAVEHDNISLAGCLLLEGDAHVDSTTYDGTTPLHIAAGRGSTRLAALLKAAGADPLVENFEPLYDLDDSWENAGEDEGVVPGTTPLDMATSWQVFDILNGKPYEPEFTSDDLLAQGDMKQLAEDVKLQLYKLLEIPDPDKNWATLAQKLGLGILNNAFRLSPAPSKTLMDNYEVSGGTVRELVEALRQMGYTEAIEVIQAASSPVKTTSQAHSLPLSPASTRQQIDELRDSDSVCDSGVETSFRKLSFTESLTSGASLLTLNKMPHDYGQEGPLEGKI

CC(C)(C)c1ccccc1O
inactive: all assays above

Clc1cccc(Cl)c1Cl
not listed: [5]
inactive: all other assays above

COc1ccccc1N
not listed: [16]
inactive: all other assays above

From PubChem BioAssay (EPA / NIEHS)
